NPC1 promoter act – activators of NPC1 promoter; Huh7 NPC1 promoter luciferase reporter, 24 h; Potency, µM (top dose mostly 9.22 µM), for inactives: top-dose activation, hits mostly activators; actives 2.4% (n = 320,000); AID 485313; further: % of control where 0% means no effect; nearly all actives have a fitted effect of over 60% in size
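Stable NPC1-promoter luciferase Huh7 line; cpd (DMSO) 24 h, 37 °C, 5% CO2; Amplite luciferase reagent 10 min RT; luminescence readout. qHTS format.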
ELG1 genotoxic – inducers of genotoxicity in HEK293T ELG1-luciferase cells; HEK293T ELG1-luciferase reporter, luminescence, 16 h; Potency, µM (series often up to 46 µM), without a hit: at the top dose activity change, positive = activation, actives largely listed as activators; actives 1.3% (n = 330,000); AID 504466; further: % of control where 0% means no effect; nearly all actives have a fitted effect of over 60% in size
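Step 1: seed 2,000 HEK293T ELG1-luciferase cells per well. Step 2: add compound or DMSO, incubate 16 hr at 37 °C. Step 3: ONE-Glo, 30 min at room temperature, read luminescence.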
SMN2 splice up – enhancers of SMN2 splice variant expression. Potency, µM (doses to about 46.1 µM), for the others: top-dose activity change, positive = activation, hits mostly activators. actives 2.8% (n = 210,000). HEK293 SMN2-luciferase splicing reporter, luminescence, 30-36 h; further: % of control where 0% means no effect; nearly all actives have a fitted effect of over 55% in size
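HEK293 cells carry an SMN2 minigene-luciferase reporter in which exon 7 inclusion puts luciferase in frame. Cells were seeded at 2000 cells/well, attached for 10-12 hours, then exposed to compounds for 30-36 hours at 37C before ONE-Glo luminescence.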
ELG1 repair inh – blocks ELG1-dependent DNA repair in HEK293T cells; HEK293T ELG1-luciferase reporter, luminescence, 16 h; DNA damage induced by 5-fluorouridine; Potency, µM (highest dose often 46.1 µM), without a hit: at the top dose activity change, negative = inhibition, hits mostly inhibitors; actives 2.3% (n = 330,000); AID 504467; further: on the % scale 0 is the no-effect control and ±100 the full control effect; nearly all actives have a fitted effect of over 55% in size
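Luminescence from the luciferase reporter, measured 30 min after ONE-Glo reagent at room temperature, was the read-out. Beforehand, 2,000 cells per well were exposed for 16 hr at 37 °C to 5-fluorouridine together with compound or vehicle.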
Rab9 promoter act – activates the Rab9 promoter; Huh7 Rab9 promoter-luciferase reporter, luminescence, 24 h; Potency, µM (series often up to 9.22 µM), for the others: top-dose activation, negative = inhibition, most hits filed as activators; actives 2.8% (n = 320,000); further: % of control where 0% means no effect; nearly all actives have a fitted effect of over 60% in size
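Huh7 reporter line, Rab9 promoter upstream of luciferase. Compound exposure 24 h at 37 °C in reduced-serum medium with 10% FBS. Read-out: luminescence.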
FLuc counter – firefly luciferase modulation, counter-screen for miR-21 project | Potency, µM (highest dose often 57.5 µM), for the others: at the top dose activity change, negative = inhibition, usual class: inhibitors | P08659 | purified FLuc, Km substrates, luminescence inhibition | actives 6.9% (n = 360,000);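 further: plate controls were vehicle for no effect and reference inhibitor for full effect; nearly all actives have a fitted effect of over 55% in size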
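Biochemical qHTS of compounds, final roughly 60 µM downward over six points, against 10 nM purified firefly luciferase using Km concentrations of substrates (10 uM D-luciferin, 10 uM ATP) in Tris acetate pH 7.5 buffer; luminescence output.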
ELG1 FLuc counter – luciferase inhibition in cell-free luciferin readout for ELG1 hits; shares compounds with ELG1 repair inh; cell-free firefly luciferase luminescence counter-screen, ViewLux; Potency, µM (highest dose often 46.1 µM), for inactives: at the highest dose activity change, negative = inhibition, actives largely listed as inhibitors; actives 3% (n = 350); AID 624247; further: on the % scale 0 is the no-effect control and ±100 the full control effect
ELG1 Luc conf – human ELG1 repair inhibition, luciferase-tagged ELG1 confirmation; shares compounds with ELG1 repair inh; Potency, µM (top dose mostly 46.1 µM), for the others: at the highest dose activity change, negative = inhibition, hits mostly inhibitors; AID 624248; HEK293T ELG1-luciferase levels, luminescence; cells co-treated with 5-fluorouridine; actives 68% (n = 670); further: on the % scale 0 is the no-effect control and ±100 the full control effect; nearly all actives have a fitted effect of over 55% in size
Target sequence (Q96QE3 whole entry, looked up): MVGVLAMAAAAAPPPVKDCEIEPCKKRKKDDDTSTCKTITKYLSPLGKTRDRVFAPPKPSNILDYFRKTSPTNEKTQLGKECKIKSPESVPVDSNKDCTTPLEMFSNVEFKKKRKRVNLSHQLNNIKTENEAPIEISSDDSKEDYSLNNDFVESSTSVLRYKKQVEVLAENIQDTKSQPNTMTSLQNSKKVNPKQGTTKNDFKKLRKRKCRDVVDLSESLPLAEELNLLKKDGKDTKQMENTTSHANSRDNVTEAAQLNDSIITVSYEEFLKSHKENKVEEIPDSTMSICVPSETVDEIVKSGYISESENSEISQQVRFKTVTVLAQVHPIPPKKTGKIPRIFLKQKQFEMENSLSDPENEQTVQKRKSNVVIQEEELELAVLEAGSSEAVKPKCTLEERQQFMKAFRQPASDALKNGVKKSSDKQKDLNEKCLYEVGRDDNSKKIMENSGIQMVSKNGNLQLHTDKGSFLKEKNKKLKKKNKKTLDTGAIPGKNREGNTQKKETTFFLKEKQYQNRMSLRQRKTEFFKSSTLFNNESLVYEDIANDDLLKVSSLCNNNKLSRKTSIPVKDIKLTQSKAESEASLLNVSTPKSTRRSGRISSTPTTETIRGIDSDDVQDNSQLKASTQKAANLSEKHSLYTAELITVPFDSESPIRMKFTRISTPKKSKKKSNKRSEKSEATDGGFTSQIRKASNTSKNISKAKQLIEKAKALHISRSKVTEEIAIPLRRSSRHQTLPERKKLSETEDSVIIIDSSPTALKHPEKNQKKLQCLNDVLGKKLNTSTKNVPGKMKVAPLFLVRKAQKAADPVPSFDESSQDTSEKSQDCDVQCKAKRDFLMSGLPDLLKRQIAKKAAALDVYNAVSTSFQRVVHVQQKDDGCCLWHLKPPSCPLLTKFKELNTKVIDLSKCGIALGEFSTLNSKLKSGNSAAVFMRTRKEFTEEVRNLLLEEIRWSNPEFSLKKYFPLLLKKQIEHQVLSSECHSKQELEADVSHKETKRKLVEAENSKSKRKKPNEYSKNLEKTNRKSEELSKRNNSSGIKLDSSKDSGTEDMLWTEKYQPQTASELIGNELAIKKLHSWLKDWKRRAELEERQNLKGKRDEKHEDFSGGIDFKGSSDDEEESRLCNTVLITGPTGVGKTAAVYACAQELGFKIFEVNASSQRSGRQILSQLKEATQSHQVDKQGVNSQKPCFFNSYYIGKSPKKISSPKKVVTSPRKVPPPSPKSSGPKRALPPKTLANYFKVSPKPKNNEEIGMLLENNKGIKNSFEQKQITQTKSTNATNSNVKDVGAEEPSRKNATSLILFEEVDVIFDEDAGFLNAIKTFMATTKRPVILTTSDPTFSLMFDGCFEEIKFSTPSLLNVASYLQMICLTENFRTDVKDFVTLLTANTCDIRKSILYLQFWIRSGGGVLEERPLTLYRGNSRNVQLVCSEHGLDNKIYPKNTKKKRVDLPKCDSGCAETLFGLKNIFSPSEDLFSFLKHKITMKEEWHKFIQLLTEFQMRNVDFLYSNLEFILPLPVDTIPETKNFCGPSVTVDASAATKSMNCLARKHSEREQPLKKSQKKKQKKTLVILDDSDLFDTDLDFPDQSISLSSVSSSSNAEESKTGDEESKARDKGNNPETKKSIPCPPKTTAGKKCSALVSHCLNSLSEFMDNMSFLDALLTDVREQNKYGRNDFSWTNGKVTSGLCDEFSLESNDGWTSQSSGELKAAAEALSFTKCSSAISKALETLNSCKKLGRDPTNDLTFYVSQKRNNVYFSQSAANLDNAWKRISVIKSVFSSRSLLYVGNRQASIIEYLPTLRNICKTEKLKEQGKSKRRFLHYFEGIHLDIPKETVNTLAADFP
ELG1 MMS Luc – MMS-stimulated human ELG1 repair inhibition, confirmed; shares compounds with ELG1 repair inh; HEK293T luciferase-tagged ELG1 level, MMS stimulated; Potency, µM (top dose mostly 46.1 µM), without a hit: at the highest dose activity change, negative = inhibition, usual class: inhibitors; actives 53% (n = 670); further: on the % scale 0 is the no-effect control and ±100 the full control effect; nearly all actives have a fitted effect of over 60% in size
ELG1 5FU viab – confirmation of ELG1 repair inhibitors: viability with 5FU; AID 624250; 670 tested, under 10 active; Potency, µM (top dose mostly 46.1 µM), inactives show at the top dose activity change, negative = viability loss, most hits filed as cytotoxic; cell viability with 5-FU, ELG1-dependent repair; shares compounds with ELG1 repair inh;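 further: ELG1-luc HEK293T cells cotreated with 5-fluorouridine at 10 µM final; viability measured 16 h after compound addition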
ELG1 MMS viab – confirmation of ELG1 repair inhibitors: viability with MMS; actives 33% (n = 670); Cell viability with MMS, ELG1-dependent DNA repair; AID 624251; Potency, µM (highest dose often 46.1 µM), for inactives: top-dose activity change, negative = viability loss, most hits filed as cytotoxic; shares compounds with ELG1 repair inh;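 further: ELG1-luc HEK293T cells co-treated with 10 µM MMS; viability read 16 h after compound addition; on the % scale 0 is the no-effect control and ±100 the full control effect; nearly all actives have a fitted effect of over 60% in size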
Cell viab unstim – affects unstimulated cell viability, ELG1 hit counter-screen. cell viability counter-screen, unstimulated, luminescence. Potency, µM (series often up to 45.9 µM), for the others: at the highest dose activity change, negative = loss of viability, hits mostly cytotoxic. shares compounds with ELG1 repair inh. actives 8% (n = 900);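 further: compound exposure lasted 16 hours before reading; on the % scale 0 is the no-effect control and ±100 the full control effect; nearly all actives have a fitted effect of over 55% in size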
FLuc biochem – inhibits purified firefly luciferase, counter-screen for ELG1 hits; purified firefly luciferase, luminescence counter-screen; AID 624253; Potency, µM (series often up to 57.5 µM), for the others: at the highest dose activity, negative = inhibition, hits mostly inhibitors; actives 10% (n = 350); shares compounds with ELG1 repair inh; further: on the % scale 0 is the no-effect control and ±100 the full control effect
* hit, by the source's call; ? = inconclusive; nt = no result shown; [ ] = dose if it differs, or a comment. Shown are actives, neighbours in structure and some others; about 9.3% of the full set was active somewhere. The call rests on the fitted dose curve; in most records, active means well fitted curve in the direction sought with a large enough effect; inconclusive means small, poorly fitted or top-dose-only effect, or another doubt; inactive means no such curve, though single readings can be large; an effect the other way counts as inactive or inconclusive. Potency means the concentration at half of the fitted maximal effect.

SMILES	NPC1 promoter act	ELG1 genotoxic	SMN2 splice up	ELG1 repair inh	Rab9 promoter act	FLuc counter	ELG1 FLuc counter	ELG1 Luc conf	ELG1 MMS Luc	ELG1 5FU viab	ELG1 MMS viab	Cell viab unstim	FLuc biochem
C=C1C(=O)O[C@@H]2C[C@@H](C)[C@@H]3C=CC(=O)[C@@]3(C)[C@@H](O)[C@H]12	-57.3%	nt	-45.6%	4.11µM*	-49.0%	1.4%	?	?	0.0045µM*	?	0.0056µM*	2.81µM*	7.31µM*
O=C(Nc1cc(C(F)(F)F)cc(C(F)(F)F)c1)c1cc(Cl)ccc1O	nt	nt	nt	nt	nt	nt	?	0.706µM*	0.354µM*	?	0.397µM*	?	-8.7%
Cl/C=C/CCl	nt	nt	-12.0%	nt	nt	nt	nt	nt	nt	nt	nt	nt	nt
COc1cccc(C(=O)C2CCCN(Cc3ccc(F)cc3)C2)c1 (configuration not stated)	-0.9%	-1.5%	nt	0.1%	-11.0%	7.5%	nt	nt	nt	nt	nt	nt	nt
COc1ccc(NC(=O)CN(C)S(=O)(=O)c2ccc3[nH]c(=O)oc3c2)cc1	1.9%	1.6%[9.26 µM]	nt	6.0%	?	-7.2%	nt	nt	nt	nt	nt	nt	nt
CCCC[C@H]1C(=O)O[C@H](C)[C@H](NC(=O)c2cccc(NC=O)c2OC)C(=O)O[C@@H](C)[C@@H]1OC(=O)CC(C)C	nt	nt	-43.5%	nt	nt	nt	nt	nt	nt	nt	nt	nt	nt
COC1C(O)C(C)O[C@@H](OC2CC[C@@]3(C)C4CC[C@]5(C)C(C6=CC(=O)OC6)CC[C@@]5(O)C4CC[C@@H]3C2)C1O (some centres not stated)	nt	nt	-103.9%	nt	nt	nt	?	0.0997µM*	0.0629µM*	?	0.141µM*	0.05µM*	-6.0%
O=C(NCc1ccccc1)C(=O)NCC1OCCN1S(=O)(=O)c1ccc([N+](=O)[O-])cc1 (configuration not stated)	-2.1%	-1.9%	-15.3%	?	16.8%	3.2%	nt	nt	nt	nt	nt	nt	nt
O=c1[nH]c(=O)n(Cc2ccc(F)cc2)c(O)c1/C=N/Nc1ccccc1	-0.3%	4.6%	nt	1.83µM*	0.5%	2.1%	nt	6.2%	1.9%	-0.2%	-3.0%	?	nt
CCC(C)C(NC(=O)CCCNC(=O)CCC(=O)OC1O[C@H]2OC3(C)CC[C@H]4[C@H](C)CCC(C1C)C24OO3)C(=O)O (some centres not stated)	-22.4%	-9.1%	nt	0.58µM*	-19.5%	-2.0%	-12.2%	?	?	-5.8%	-3.7%	?	-2.6%
CCOC(=O)c1cccc(NS(=O)(=O)c2ccc(NC(C)=O)cc2)c1	0.9%	-19.5%	-48.1%	4.61µM*	-15.5%	-0.3%	nt	12.5µM*	9.96µM*	-9.2%	11.2µM*	?	nt
C[C@@H]1O[C@@H](O[C@H]2C[C@@H](O)[C@]3(CO)[C@@H]4C(CC[C@]3(O)C2)[C@@]2(O)CC[C@H](C3=CC(=O)OC3)[C@@]2(C)C[C@H]4O)[C@H](O)[C@H](O)[C@H]1O (some centres not stated)	nt	nt	-96.1%	nt	nt	nt	nt	nt	nt	nt	nt	nt	nt
NCCCC[C@H](NC(=O)[C@H](Cc1ccccc1)NC(=O)[C@H](CCCN=C(N)N)NC(=O)[C@@H](N)Cc1ccc(O)cc1)C(N)=O	nt	nt	-0.5%	nt	nt	nt	nt	nt	nt	nt	nt	nt	nt
Cc1c(C(=O)N2CCC(Cc3ccccc3)CC2)sc2ncnc(N3CCC(C)CC3)c12	-4.7%	-1.2%	-33.4%	0.1%	-0.1%	-10.4%	2.2%	15.8µM*	?	9.7%	-12.1%	-3.5%	2.1%
CCCCN=C[C@]12CCC(O)CC1(O)CCC1[C@@H]2CC[C@]2(C)[C@H](C3C=CC(=O)O3)CCC12O (some centres not stated)	-52.4%	-22.5%	nt	1.03µM*	-48.8%	-0.3%	?	1.58µM*	0.889µM*	?	1.99µM*	0.629µM*	-3.0%

Assay outcomes deposited in PubChem by National Center for Advancing Translational Sciences (NCATS).
